Measurements as given in PubChem BioAssay (Tox21).
A number with no mark means an inactive call. Records with an inconclusive call do not appear. Where a call stands in place of a potency, no number is given. Active and inactive are the calls of the source. Unless noted, the call rests on the fitted dose curve; in most records, active means well fitted curve in the direction sought with a large enough effect in the repeat runs; inconclusive means weak or mixed curves; inactive means no such curve, though single readings can be large; an effect the other way counts as inactive or inconclusive.

Experiments:
[1] = qHTS assay to identify small molecule agonists of H2AX (AID 1224845; active means well fitted activation curve with a large enough effect in the signal ratio in the repeat runs, not every such curve was filed as active; the % refers to the signal ratio; further: potency means the concentration at half of the fitted maximal effect)
Method in brief: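 Wild-type CHO-K1 cells plated overnight, then exposed 3 hr at 37C to compounds at 15 concentrations (0.76% DMSO). Lysed, then HTRF anti-pH2AX(S139)-cryptate/anti-H2AX-d2 detection after 24 hr at room temperature; emissions 665 and 620 nm.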

[2] = qHTS assay to identify small molecule agonists of the hypoxia (HIF-1) signaling pathway (AID 1224846; active means well fitted activation curve with a large enough effect in the signal ratio in the repeat runs, not every such curve was filed as active; the % refers to the signal ratio)
Method in brief: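 Agonist mode reporter screen. ME-180 cells stably expressing bla under HRE control received test compounds in DMSO for 17 hrs (37C, 5% CO2), and beta-lactamase activity was then detected with the CCF4-AM FRET substrate.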

[3] = qHTS assay to identify small molecule agonists of H2AX - cell viability counter screen (AID 1224847; calls by dose curve; further: top concentration of the series differs between compounds; nearly all actives have a fitted effect of over 30% in size)
Method in brief: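 Read-out: CellTiter-Glo luminescence, 30 min RT. Cells: wild-type CHO-K1, 1000/well, 10% FBS, plated overnight at 37C. Treatment: 15 concentrations, 3 hr, 37C, 0.76% DMSO.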

[4] = qHTS RealTime-Glo MT Cell Viability Assay in HepG2 cells - 24 hour (AID 1224867); further: nearly all actives have a fitted effect of over 50% in size
Method in brief: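 Compound treatment began 5 h after plating HepG2 cells (600/well) with NanoLuc luciferase and prosubstrate. Plates stayed at 37 C for 40 h; luminescence was captured at six time points, 0 h through 40 h.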

[5] = qHTS RealTime-Glo MT Cell Viability Assay in HEK293 cells - 32 hour (AID 1224868); further: top concentration of the series differs between compounds; nearly all actives have a fitted effect of over 50% in size
Method in brief: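 Quantitative high-throughput screen of the Tox21 10K library in HEK293: cells and RealTime-Glo reagents plated together, compound added at 5 h, luminescence monitored through 40 h at 37 C.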

[6] = A CellTox Green Cytotoxicity Assay to monitor cytotoxicity in HEK293 cells - 0 hour (AID 1224869); further: nearly all actives have a fitted effect of over 50% in size
Method in brief: (§1)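 Dead-cell fluorescence measured kinetically: asymmetric cyanine dye, HEK293, 600 cells/well, 5 h settle, 23 nL cpd/DMSO, 37 C, reads 0–40 h every 8 h.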

[7] = qHTS RealTime-Glo MT Cell Viability Assay in HepG2 cells - 40 hour (AID 1224870); further: nearly all actives have a fitted effect of over 50% in size
Method in brief: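 HepG2 cells mixed with RealTime-Glo MT reagents (NanoLuc plus cell-permeant prosubstrate) were seeded at 600 cells/well, incubated 5 h at 37 C/5% CO2, then pinned with compounds in DMSO; nonlytic luminescence tracked viability during 40 h treatment.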

[8] = A CellTox Green Cytotoxicity Assay to monitor cytotoxicity in HEK293 cells - 40 hour (AID 1224871); further: nearly all actives have a fitted effect of over 45% in size
Method in brief: as §1

COc1cc(C(=O)OC(COCCC(C)C)CN2CCOCC2)cc(OC)c1OC (stereo unspecified)
Potency [1]: inactive | outcome [2]: inactive | outcome [3]: inactive | outcome [4]: inactive | Potency [5]: inactive | outcome [6]: inactive | Potency [7]: inactive | Potency [8]: inactive

C1CCC2(CCCCO2)OC1
Potency [1]: inactive | outcome [2]: inactive | outcome [3]: inactive | outcome [4]: inactive | Potency [5]: inactive | outcome [6]: inactive | Potency [7]: inactive | Potency [8]: inactive

CC1=CC(=O)[C@H]2C[C@@H]1C2(C)C
Potency [1]: inactive | outcome [2]: inactive | outcome [3]: inactive | outcome [4]: inactive | Potency [5]: inactive | outcome [6]: inactive | Potency [7]: inactive | Potency [8]: inactive

CCOC(=O)COc1cc(-n2ncc(C(F)(F)F)c(C)c2=O)c(F)cc1Cl
Potency [1]: inactive | outcome [2]: inactive | outcome [3]: inactive | outcome [4]: inactive | Potency [5]: inactive | outcome [6]: inactive | Potency [7]: inactive | Potency [8]: inactive

CCNS(=O)(=O)c1ccc(C)cc1
Potency [1]: inactive | outcome [2]: inactive | outcome [3]: inactive | outcome [4]: inactive | Potency [5]: inactive | Potency [7]: inactive

Cc1ncc([C@@H](CCCCCCc2ccc3c(n2)NCCC3)CC(=O)O)cn1
Potency [1]: inactive | outcome [2]: inactive | outcome [3]: inactive | outcome [4]: inactive | Potency [5]: inactive | outcome [6]: inactive | Potency [7]: inactive | Potency [8]: inactive

C=C[Si](OC(C)=O)(OC(C)=O)OC(C)=O
Potency [1]: inactive | outcome [2]: inactive | outcome [3]: inactive | outcome [4]: inactive | Potency [5]: inactive | Potency [7]: inactive | Potency [8]: inactive

CN1CCC(=C2c3ccccc3CCc3cccnc32)CC1
Potency [1]: inactive | outcome [2]: inactive | outcome [3]: inactive | outcome [4]: inactive | Potency [5]: inactive | outcome [6]: inactive | Potency [7]: inactive | Potency [8]: inactive

O=C1CCCCCCCCCCCCCCO1
Potency [1]: inactive | outcome [2]: inactive | outcome [3]: inactive | outcome [4]: inactive | Potency [5]: inactive | outcome [6]: inactive | Potency [7]: inactive | Potency [8]: inactive

C=CC(C)(CCC=C(C)C)OC(=O)CC (stereo unspecified)
Potency [1]: inactive | outcome [2]: inactive | outcome [3]: inactive | outcome [4]: inactive | Potency [5]: inactive | outcome [6]: inactive | Potency [7]: inactive | Potency [8]: inactive

Cc1nc2ccc(CN(C)c3ccc(C(=O)N[C@@H](CCC(=O)O)C(=O)O)s3)cc2c(=O)[nH]1
Potency [1]: 0.619 µM (active) | outcome [2]: inactive | outcome [3]: inactive | outcome [4]: inactive | Potency [5]: inactive | outcome [6]: inactive | Potency [7]: inactive | Potency [8]: inactive

CC(CC=O)CC(C)(C)C (stereo unspecified)
Potency [1]: inactive | outcome [2]: inactive | outcome [3]: inactive | outcome [4]: inactive | Potency [5]: inactive | outcome [6]: inactive | Potency [7]: inactive | Potency [8]: inactive

CCCCCCCCCCCCCCCCCCO
Potency [1]: inactive | outcome [2]: inactive | outcome [3]: inactive | outcome [4]: inactive | Potency [5]: inactive | outcome [6]: inactive | Potency [7]: inactive | Potency [8]: inactive

CCCCN(CCC(=O)OCC)C(C)=O
Potency [1]: inactive | outcome [2]: inactive | outcome [3]: inactive | outcome [4]: inactive | Potency [5]: inactive | outcome [6]: inactive | Potency [7]: inactive | Potency [8]: inactive

O=C(O)CNC(=O)c1ccc(CO)o1
Potency [1]: inactive | outcome [2]: inactive | outcome [3]: inactive | outcome [4]: inactive | Potency [5]: inactive | outcome [6]: inactive | Potency [7]: inactive | Potency [8]: inactive

CCCOC(=O)CC
Potency [1]: inactive | outcome [2]: inactive | outcome [3]: inactive | outcome [4]: inactive | Potency [5]: inactive | outcome [6]: inactive | Potency [7]: inactive | Potency [8]: inactive

CC(C)(C)OC(=O)c1cccc(N)c1
Potency [1]: inactive | outcome [2]: inactive | outcome [3]: inactive | outcome [4]: inactive | Potency [5]: inactive | outcome [6]: inactive | Potency [7]: inactive | Potency [8]: inactive

CC(C)C(=O)OC(=O)C(C)C
Potency [1]: inactive | outcome [2]: inactive | outcome [3]: inactive | outcome [4]: inactive | Potency [5]: inactive | outcome [6]: inactive | Potency [7]: inactive | Potency [8]: inactive

CCC(C)(CCCC(C)C)OC(C)=O (stereo unspecified)
Potency [1]: inactive | outcome [2]: inactive | outcome [3]: inactive | outcome [4]: inactive | Potency [5]: inactive | outcome [6]: inactive | Potency [7]: inactive | Potency [8]: inactive

CCCCS(=O)(=O)N[C@@H](Cc1ccc(OCCCCC2CCNCC2)cc1)C(=O)O
Potency [1]: inactive | outcome [2]: inactive | outcome [3]: inactive | outcome [4]: inactive | Potency [5]: inactive | outcome [6]: inactive | Potency [7]: inactive | Potency [8]: inactive

CC(=O)N[C@H]1[C@H]([C@H](O)[C@H](O)CO)OC(C(=O)O)=C[C@@H]1N=C(N)N
Potency [1]: inactive | outcome [2]: inactive | outcome [3]: inactive | outcome [4]: inactive | Potency [5]: inactive | outcome [6]: inactive | Potency [7]: inactive | Potency [8]: inactive

CC(=O)c1ccc2ccccc2c1
Potency [1]: inactive | outcome [2]: inactive | outcome [3]: inactive | outcome [4]: inactive | Potency [5]: inactive | outcome [6]: inactive | Potency [7]: inactive | Potency [8]: inactive

CC(=O)Nc1ccc(OCC(O)CNC(C)C)cc1 (stereo unspecified)
Potency [1]: inactive | outcome [2]: inactive | outcome [3]: inactive | outcome [4]: inactive | Potency [5]: inactive | outcome [6]: inactive | Potency [7]: inactive | Potency [8]: inactive

C1CCC2=NCCCN2CC1
Potency [1]: inactive | outcome [2]: inactive | outcome [3]: inactive | outcome [4]: inactive | Potency [5]: inactive | outcome [6]: inactive | Potency [7]: inactive | Potency [8]: inactive

C=CC(=O)OCCCl
Potency [1]: inactive | outcome [2]: inactive | outcome [3]: inactive | outcome [4]: inactive | Potency [5]: inactive | outcome [6]: inactive | Potency [7]: inactive | Potency [8]: inactive

C=COC(=O)C(C)(CC)CCC(C)C (stereo unspecified)
Potency [1]: inactive | outcome [2]: inactive | outcome [3]: inactive | outcome [4]: inactive | Potency [5]: inactive | outcome [6]: inactive | Potency [7]: inactive | Potency [8]: inactive

CN1CC(=O)N/C1=N/C(=O)Nc1cccc(Cl)c1
Potency [1]: inactive | outcome [2]: inactive | outcome [3]: inactive | outcome [4]: inactive | Potency [5]: inactive | Potency [7]: inactive | Potency [8]: inactive

CC(C)=CCC/C(C)=C/C#N
Potency [1]: inactive | outcome [2]: inactive | outcome [3]: inactive | outcome [4]: inactive | Potency [5]: inactive | Potency [7]: inactive | Potency [8]: inactive

CCCCOCCOC(=O)COc1cc(Cl)c(Cl)cc1Cl
Potency [1]: inactive | outcome [2]: inactive | outcome [4]: inactive | Potency [5]: inactive | outcome [6]: inactive | Potency [7]: inactive | Potency [8]: inactive
